Bioassay records from PubChem.
In the library only some 19% were active in any assay of this set; here they are far more common.
TDP1 cell noCPT = qHTS for Inhibitors of human tyrosyl-DNA phosphodiesterase 1 (TDP1): qHTS in cells in absence of CPT. DT40 Tdp1-/- hTDP1 cells, no CPT, ATP luminescence, 48 h. Potency, µM (highest dose often 46.2 µM), for the others: top-dose activity change, negative = growth inhibition, actives largely listed as inhibitors. 15% of 420,000 active; further: nearly all actives have a fitted effect of over 55% in size
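A cellular qHTS used chicken DT40 cells lacking endogenous Tdp1 but carrying stably transfected human TDP1. Compounds were applied without camptothecin, and cell growth kinetics were judged by ATP-dependent luminescence after ≥48 hr.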
HT1080 IDH1KD tx = toxicity to HT-1080 IDH1 knockdown cells (counter line). HT-1080 IDH1 knockdown viability, ATP luminescence, 48 h. Potency, µM (highest dose often 46.1 µM), inactives show top-dose activity, negative = toxicity, hits mostly cytotoxic. 2% of 360,000 active. AID 686971;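 further: 0% = DMSO wells and -100% = cell-free medium wells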
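Cytotoxicity counter-line: IDH1KD HT-1080, 48 h, CellTiter-Glo. Curves classed by r2, magnitude and activity.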
KB-3-1 cytotox = kills parental KB-3-1 adenocarcinoma cells; Potency, µM (series often up to 46.1 µM), most hits filed as cytotoxic; KB-3-1 viability, CellTiter-Glo ATP luminescence, 72 h; 1.4% of 400,000 active; AID 1347075; further: nearly all actives have a fitted effect of over 60% in size
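Luminescent ATP read-out (CellTiter-Glo) measures survival of drug-naive KB-3-1 cells after 72 h compound exposure at 37 °C. Titration series was screened from lowest to highest concentration, with DMSO vehicle plates as background controls.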
KB-V1 cytotox = KB-V1 MDR subline cytotoxicity. KB-V1 MDR cells viability, CellTiter-Glo, 72 h. 3.4% of 400,000 active. Potency, µM (doses to about 46.1 µM), actives largely listed as cytotoxic; further: nearly all actives have a fitted effect of over 60% in size
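KB-V1, DMEM (no phenol red) + 10% FBS; cpd pin-transferred, titration series; 72 h, 37 degrees C; CellTiter-Glo, luminescence. Data normalized, curve-fit.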
HT1080-NT tox = kills 2HG-producing HT-1080-NT fibrosarcoma cells | Potency, µM (titrated, usually from 46.1 µM), inactives show at the highest dose activity, negative = less viability, actives largely listed as cytotoxic | HT-1080-NT fibrosarcoma viability, CellTiter-Glo ATP luminescence, 48 h | 1.6% of 360,000 active | AID 686970;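 further: NT is the 2HG producing partner of a matched IDH1 knockdown line; 0% = DMSO-treated cells and -100% = media-only wells without cells; nearly all actives have a fitted effect of over 55% in size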
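Read-out is CellTiter-Glo luminescence after 10 minutes at room temperature, following 48 hours' compound treatment of HT-1080-NT cells (750 cells/well, RPMI, 5% FBS, 37 degrees C).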
TDP1 cell CPT = growth inhibition of DT40 Tdp1-/-;hTDP1 cells with camptothecin (screen for TDP1 inhibitors); chicken DT40 Tdp1-/-;hTDP1 cells + 20 nM CPT, ATP luminescence, 48 h; Potency, µM (titrated, usually from 46.2 µM), without a hit: at the top dose activity change, negative = growth inhibition, hits mostly inhibitors; 12% of 420,000 active; AID 686979; further: nearly all actives have a fitted effect of over 55% in size
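Cell growth measured by CellTiter-Glo luminescence after a minimum 48 h, 37 C compound exposure with 20 nM CPT in Tdp1-knockout DT40 cells stably expressing hTDP1, seeded 400/well; qHTS titration format.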
Numbers without * were called inactive; i = inactive; ? = inconclusive; . = not tested or not shown. The call rests on the fitted dose curve; in most records, active means well fitted curve in the direction sought with a large enough effect; inconclusive means small, poorly fitted or top-dose-only effect, or another doubt; inactive means no such curve, though single readings can be large; an effect the other way counts as inactive or inconclusive. Unless noted, on the % scale 0 is the no-effect control and ±100 the full control effect; potency means the concentration at half of the fitted maximal effect.

SMILES	TDP1 cell noCPT	HT1080 IDH1KD tx	KB-3-1 cytotox	KB-V1 cytotox	HT1080-NT tox	TDP1 cell CPT
Cc1nn(-c2ccccc2)c(N)c1N=Nc1ccc(Cl)cc1	?	?	i	?	?	?
Cc1ccc2c(=O)cc(C(=O)Nc3ccc(S(=O)(=O)N4CCCCC4)cc3)oc2c1	-19.1%	.	i	i	.	-23.0%
CC1Cc2ccccc2N1C(=O)c1ccc(N2CCCCC2)c([N+](=O)[O-])c1 (stereo unspecified)	?	3.2%	i	13µM*	6.4%	?
O=C(N/C(=C/c1cccc(Br)c1)C(=O)N1CCCCC1)c1ccco1	?	0.8%	i	?	-3.7%	?
CCCn1c(=O)c2ccccc2n2c(Sc3nnnn3-c3ccccc3)nnc12	23.1µM*	-0.4%	i	i	-11.3%	?
CC1CN(c2ncnc3c2oc2ccccc23)CC(C)O1 (stereo unspecified)	20.6µM*	-13.7%	i	?	-0.7%	?
CCc1cccc(C)c1NC(=O)Cn1c(=O)n(-c2ccc(C)cc2)c(=O)c2c1cnn2C	-1.5%	.	i	i	.	-17.6%
CC(C)NC(=O)Cn1cc(S(=O)(=O)N2CCCC2)c(S(=O)(=O)N2CCCC2)c1	16.5%	19.6%	i	?	9.3%	12.5%
Cc1ccc([N+](=O)[O-])cc1NC(=O)CCCOc1ccccc1	-0.2%	17.9%	i	10.3µM*	27.3%	5.4%
COc1ccc(OCc2cc(C(=O)NCCN3CCCC(O)C3)no2)c(Cl)c1 (stereo unspecified)	14.3%	-9.8%	i	i	-13.0%	-3.5%
Cc1ccc(NC(=O)COC(=O)C2(c3ccc(Cl)cc3)CCCC2)cc1	23.1µM*	?	?	i	?	23.1µM*
CCCCCCN(C(=O)CCCN1C(=O)NC(c2ccc([N+](=O)[O-])cc2)C(C(=O)OCc2ccccc2)=C1C)C(C)C(=O)NCCCC (stereo unspecified)	9.2µM*	-7.0%	i	i	-1.8%	11.6µM*
Cc1coc2c(C)c3oc(=O)c(CCC(=O)N4CCCCC4)c(C)c3cc12	16.4µM*	.	.	.	.	13µM*
Cc1ccccc1NC(=O)CSc1nc2ccc(NC(=O)CCc3ccccc3)cc2s1	9.2µM*	.	i	i	.	?
CN1OC[C@@H]2CN[C@H](c3cccc(-c4cc(Cl)cc(Cl)c4)c3)C[C@@H]21	?	-8.9%	i	i	-1.4%	?
Cc1cc2c(cc1S(=O)(=O)NCc1ccc(F)cc1)OCCN2C	-17.6%	.	.	.	.	-3.8%
N#Cc1ccc(NC(=O)Nc2cccc(C#N)c2)cc1	6.51µM*	-6.1%	i	i	0.0%	6.51µM*
O=C(Cn1ncn2c(cc3sccc32)c1=O)NCCc1ccccc1	-16.8%	.	?	i	.	11.7%
CCc1nc2ccc(C(=O)N3CCN(C(=O)c4ccco4)CC3)cn2c1N(C)C(=O)COc1ccccc1	2.4%	?	i	i	0.1%	-0.3%
CCNC1=C(Cl)C(=O)c2ccccc2C1=O	23.1µM*	?	?	?	?	18.4µM*
COc1cccc(N2C(=O)CSC23C(=O)N(CC(=O)Nc2cc(C)ccc2C)c2ccccc23)c1 (stereo unspecified)	?	.	i	i	.	?
Nc1nnc(SCC(=O)OCC(=O)c2ccccc2Br)s1	?	9.5%	i	i	9.7%	25.9µM*
CSc1cccc(NS(=O)(=O)c2ccc(-c3coc(C)n3)cc2)c1	14.6µM*	-27.3%	?	i	-0.7%	?
